# In PubChem BioAssay AID2216 (Broad Institute, 2009):
# The whole screen tested about 300,000 compounds, of which about 3,300 (1.1%) were called active. Not shown: some 6% with an inconclusive outcome. The sample holds actives, similar compounds and a random draw of the others, so the mix is not that of the screen. Unmarked numbers belong to inactive results.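 The calls were made as follows: active = more than half of the replicate wells show a fall in the fluorescence ratio signal beyond about 16% (limit read from the data, passing the limit was not always enough); inconclusive = exactly half of the replicate wells pass the set limit; inactive = fewer than half of replicates pass the limit.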
# System: Ran GTPase (GTP-bound) - importin-beta complex
# Test: disruptors of Ran-importin-beta complex formation – biochemical, FRET, CFP-Ran, YFP-importin-beta, homogeneous, primary screen (AID 2216);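 also: 0% = DMSO wells and 100% = Ran loaded with GDP instead of GTP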
# Conditions: cell-free CFP-Ran/YFP-importin-beta FRET ratio; active compounds read high; concentration not given here
row,Compound,inhibition
1,CC(=O)NC(CC(=O)Nc1cccc(S(=O)(=O)N2CCCC2)c1)c1ccccc1 (stereo not drawn),0.238%
2,CN(C)C(CNC(=O)c1cccc(S(=O)(=O)Nc2ccc(Br)cc2)c1)c1ccco1 (stereo not drawn),-0.145%
3,Cc1nn(CC(=O)Nc2ccc(F)cc2)c(=O)c2ccccc12,0.000866%
4,Cc1cc(C)cc(NS(=O)(=O)c2ccc(Oc3ncc(C(F)(F)F)cc3Cl)cc2)c1,1.58%
5,COc1ccc(OC)c(S(=O)(=O)N2CCCC(C(=O)N3CCC(C(N)=O)CC3)C2)c1 (stereo not drawn),6.32%
6,O=[N+]([O-])c1ncc(Br)cc1Nc1ccccc1,6.49%
7,CC(C)(C)OC(=O)NNc1c2ccccc2nc2ccccc12,45.2% (active)
8,CN(CC(=O)NCc1cccnc1)S(=O)(=O)c1cc(Cl)ccc1Cl,4.66%
9,Cc1cc(NC(=O)CCS(=O)(=O)c2ccc(F)cc2)no1,-2.56%
10,CC1CC(C)(C)CC2(C1)NC(=O)N(CC(=O)Nc1nccs1)C2=O (stereo not drawn),-1.02%
11,CCOc1ccc2nc(NCCNS(=O)(=O)c3ccccc3)c(C#N)cc2c1,127% (active)
12,COc1ccc(CCNC(=O)C(=O)NCC2CCCN2S(=O)(=O)c2cccs2)cc1OC (stereo not drawn),-2.95%
13,Cc1cccn2c(=O)nc(SCC(=O)NCc3ccccc3Cl)nc12,-2.28%
14,COc1ccc(CCNC(=O)c2ccccc2OCc2ccccc2)cc1,2.59%
15,Cn1c(-c2ccc(C(=O)c3ccccc3)s2)nc2ccccc21,21.5% (active)
16,Cc1ccccc1NC(=O)NNC(=O)OC(C)(C)C,3.65%
17,COc1ccc(C2C3=C(CCCC3=O)N(CC(=O)O)C3=C2C(=O)CCC3)cc1,61.1% (active)
18,Cc1cc(NC(C)C)n2c(nc3ccccc32)c1C#N,-3.25%
19,CN(C)S(=O)(=O)c1ccc(N2CCCC2)c(C(=O)Nc2ccc(Br)cc2F)c1,0.866%
20,CCOC(=O)c1c(NC(=O)NC(C)(C)C)sc2c1CCN(C)C2,12%
21,O=C(/C=C/c1ccc([N+](=O)[O-])o1)NNC(=O)c1ccc(F)cc1,-0.948%
22,O=C(N/N=C/c1cc(Br)c(O)c([N+](=O)[O-])c1)C(O)(c1ccccc1)c1ccccc1,-0.0435%
23,COC(=O)c1ccc2c(C(C)(C)O)c(C(C)(C)O)[nH]c2c1,35.4% (active)
24,COc1cc(SC)ccc1C(=O)Nc1cc(C)ccn1,-5.84%
25,CCOC(=O)c1ccccc1NC(=O)c1c(N)n(C)c(=O)[nH]c1=O,-1.23%
26,Cc1nc2ccccc2c(=O)n1-c1ccc(F)c(NC(=O)c2cccs2)c1,7.77%
27,COc1ccc(C2C(C#N)=C(N)Oc3cc(N)ccc32)cc1OC (stereo not drawn),70.8% (active)
28,O=C(Nc1cc(S(=O)(=O)N2CCOCC2)ccc1OCC(F)(F)F)c1ccc(N2CCCC2=O)cc1,5.96%
